Shown are actives, neighbours in structure and some others; about 2.3% of the full set was active somewhere.
CHO-K1 Ca ag: M1 agonist counterscreen hit in parental CHO-K1 cells; activation, % at 3 µM; actives 0.48% (n = 360,000); Fluo-8 calcium fluorescence; scaled to maximal ATP response, vehicle zero; AID 602248; in the data active means activation above about 15%;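 further: untransfected CHO-K1 host cells lacking M1 receptor as counterscreen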
CHRM1 PAM: potentiates human M1 receptor response to acetylcholine | P11229 | CHO-K1 hM1, Fluo-8 calcium fluorescence, ACh EC20; 0% = ACh EC20, 100% = maximal ACh | activation, % at 3 µM | actives 0.088% (n = 360,000) | AID 588819; in the data active means activation above about 19%, passing the limit was not always enough
Target sequence (P11229 whole entry, looked up): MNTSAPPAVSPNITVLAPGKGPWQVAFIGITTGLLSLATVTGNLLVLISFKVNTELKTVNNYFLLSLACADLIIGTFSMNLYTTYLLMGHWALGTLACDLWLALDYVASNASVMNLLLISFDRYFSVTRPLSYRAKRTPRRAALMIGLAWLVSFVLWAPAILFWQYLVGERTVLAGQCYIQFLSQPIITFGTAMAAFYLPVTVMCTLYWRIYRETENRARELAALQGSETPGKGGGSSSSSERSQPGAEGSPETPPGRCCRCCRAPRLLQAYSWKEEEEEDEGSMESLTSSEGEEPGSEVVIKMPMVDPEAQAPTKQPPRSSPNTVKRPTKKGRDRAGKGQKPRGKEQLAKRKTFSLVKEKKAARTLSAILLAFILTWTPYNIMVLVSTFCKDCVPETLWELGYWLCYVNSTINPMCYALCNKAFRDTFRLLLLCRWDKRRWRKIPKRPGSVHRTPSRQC
M1 antag: blocks human M1 muscarinic receptor; CHO-K1 hM1, Fluo-8 calcium fluorescence, ACh EC80 antagonist; AID 588852; inhibition, % at 3 µM; actives 1.3% (n = 360,000);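 active means percent inhibition above its own plate's cutoff, namely the mean of that plate's compound wells plus 3 SD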;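 further: peak over basal fluorescence ratio during 140 s after agonist addition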
CHO-K1 Ca antag: nonselective inhibitor or artifact in parental CHO-K1 cells; ATP-induced calcium, Fluo-8 fluorescence; inhibition, % at 3 µM; actives 0.6% (n = 360,000); AID 602250;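 active means inhibition above a per-plate cutoff, the plate's mean sample inhibition plus 3 SD, cut at about 24% in these data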
M1 PAM parental: M1 PAM counterscreen hit in parental CHO-K1 cells; ATP EC20, Fluo-8 calcium fluorescence; 0% at ATP EC20, 100% at ATP max; activation, % at 3 µM; actives 0.02% (n = 360,000);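 active means activation above the run cutoff, the mean activation of all test compounds plus 3 SD, cut at about 40% in these data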;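 further: peak over basal fluorescence ratio in a 140 s read after ATP addition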
CHRM1 agonist: activates human CHRM1 receptor; P11229; CHO-K1 hM1, Fluo-8 calcium fluorescence, agonist mode; 0% DMSO, 100% acetylcholine EC100; activation, % at 3 µM; actives 0.33% (n = 360,000); AID 588814;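 active means activation above the run's mean compound activation plus 3 SD, cut at about 16% in these data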;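 further: peak over basal fluorescence ratio within a 140 s kinetic read after compound addition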
A number is an active result; – = inactive; · = no result given; ! = not active in a repeat.

SMILES	CHO-K1 Ca ag	CHRM1 PAM	M1 antag	CHO-K1 Ca antag	M1 PAM parental	CHRM1 agonist
CN(C)S(=O)(=O)c1ccc2c(c1)nc(CCC(=O)O)n2C	–	–	–	–	–	–
CCn1ncc(CN2CCCC(C(=O)Nc3cccc(-c4cc5ccccc5[nH]4)c3)C2)c1C (configuration not stated)	–	–	25	–	–	–
CC1(C(=O)NCc2ccccc2)Cc2c(-c3ccc4c(c3)OCO4)ccnc2O1 (configuration not stated)	–	–	–	–	–	–
Cn1ccnc1C1CCCCN1C(=O)c1cc(COc2ccc(F)cc2Cl)on1 (configuration not stated)	–	–	36	–	–	–
COCc1c(C(=O)OCC(=O)N2c3ccccc3NC(=O)C2(C)C)oc2ccccc12	–	–	–	30.0	–	–
CCn1nnnc1SCC(=O)N(C)C1CCS(=O)(=O)C1 (configuration not stated)	–	–	–	–	–	–
COc1ccc(NC(=O)CN2C(=O)NC(C)(c3ccccc3)C2=O)c(OC)c1 (configuration not stated)	–	–	–	–	–	–
O=C(NC1CCCC1)C1c2ccccc2OCC(=O)N1Cc1cccnc1 (configuration not stated)	–	·	·	–	–	·
CCOCCc1nnc(NC(=O)Cc2c(F)cccc2Cl)s1	–	–	–	–	–	–
COc1ccc(/C=C(\NC(=O)c2ccc(OC)cc2)C(=O)Nc2cccc(C(=O)O)c2)cc1	–	–	–	–	–	–
COc1coc(C(O)C[N+](=O)[O-])cc1=O (configuration not stated)	–	–	–	–	–	–
COc1ccc(Nc2nc(Nc3ccc(OC)cc3)nc(-n3[nH]c(=O)c(C)c3C)n2)cc1	–	–	33	–	–	–
CC(=O)Nc1cc(-c2ccccc2CN(C)C)cn2c(-c3ccc(F)c(Cl)c3)cnc12	–	–	–	–	–	–
CCCCCCCCCCCCCCCC[N+](C)(C)CCl	–	–	43	–	–	–
COc1ccc(/C(C)=N/NC(=O)Cn2nc([N+](=O)[O-])cc2C)cc1	–	–	–	–	–	–
CCOC(=O)n1c(=O)oc2ccc(Cl)cc21	–	–	–	29.2	–	–
CCc1nc2ccc(C(=O)Nc3ccc(OC)c(OC)c3)cn2c1N(CCC(C)C)CCN(C)C	–	–	–	–	–	18
COc1cc(SC)ccc1C(=O)OCC(=O)NCCNC(=O)COC(=O)c1ccc(SC)cc1OC	–	–	–	–	–	–
CCC(C(=O)NCCC(C)C)n1ccc2cc(S(=O)(=O)N3CCCCC3)ccc21 (configuration not stated)	–	–	44.7	–	–	–
CCOC(=O)c1c(C)[nH]c(C(=O)OCC(=O)Nc2ccc(Cl)cn2)c1C	–	–	–	–	–	–
COc1ccc(C(=O)NNC(=S)NC(=O)c2ccc(F)cc2)cc1Br	66.1	–	34.9	–	–	88.1
COc1ccccc1Nc1nc(N)nc(CN2CC(C)CC(C)C2)n1 (configuration not stated)	–	–	–	–	–	–
CCN(C(=O)CN1CCCC(C)C1)c1c(N)n(Cc2ccccc2)c(=O)[nH]c1=O (configuration not stated)	–	–	–	–	–	–
C=CCc1ccc(OCCCCOc2ccc(C(=O)O)cc2)c(OC)c1	–	–	–	–	–	–
COc1cc2ccccc2cc1C(=O)Nc1ccc(Cc2ccncc2)cc1	–	–	30	–	–	–
CCN1/C(=C/C(C)=C/c2sc3ccccc3[n+]2CC)Sc2ccccc21	20!	–	48	34	–	–
C[C@@]12C(=O)Nc3cc(F)c(F)cc3C(=O)N1[C@H]1c3ccccc3OC[C@@H]1[C@@H]2c1ccccc1	–	–	79	–	–	–
CC(=O)c1ccc(OCCCC(=O)NCC(c2ccco2)N(C)C)cc1 (configuration not stated)	–	–	–	25	–	–
CC(C=CC(O)=C1C(=O)CNC1=O)=C[C@@H](C)C1OC2(C)OC(C(=O)C3O[C@@]32C)C1C (some centres not stated)	–	·	·	–	–	·
CC(C)c1ccc(/C=C/C(=O)NC(=S)Nc2ccc(CN3CCOCC3)cc2)cc1	–	–	48	–	–	–

Screens from PubChem.
